HSF1 inh: HSF1 inhibition; NIH3T3-HGL HSE-luciferase, MG132-induced, luminescence 8 h; hits give low values; activity change, negative = inhibition, % at 7.5 µM (by protocol); 0.77% of 300,000 active; AID 2098;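 active = more than half of replicate wells show activity change below -50%, luminescence cut by over half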;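 note: luciferase reports HSF-1 transcriptional activity via heat shock element; 0% = median of DMSO wells and -100% = zero luminescence signal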
STAT3 blocker: inhibitors of IL-6 induced STAT3 signaling; 0.89% of 190,000 active; inhibition, % at 5.5 µM; AID 862; U3A cells, IL-6 STAT3-luciferase reporter, luminescence; host cell line lacks STAT1;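 active = inhibition above the mean inhibition across all screened compounds plus 3 SD, cut at about 44% in these data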;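 note: 0% = DMSO only wells and 100% = 100 µM nifuroxazide control wells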
TRAIL sens C8: caspase-8 TRAIL sensitization | NB7+C8 cells + TRAIL, ATPlite viability luminescence | inhibition (viability loss, TRAIL sensitization), % at 10 µM | 1% of 360,000 active | AID 624354;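 active = compounds causing at least 50% loss of cell viability in the single-dose screen, relative to plate controls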
PPC-1+TRAIL kill: kills PPC-1 cancer cells in the presence of TRAIL | 0.41% of 220,000 active | cell killing (% activity), % at 4 µM or 5 µM | PPC-1 cells + TRAIL, ATPLite viability luminescence;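 active = cell killing above 50% in the first pass at 4 µM, then a duplicate retest at 5 µM averaging 50% or more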;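 note: plate controls were cells with TRAIL plus DMSO for no effect and medium-only wells lacking cells for full effect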
STAT1 inh: reduces IFN-gamma driven STAT1 reporter signal; NIH 3T3 STAT1-luciferase reporter, luminescence; inhibition, % at 5.5 µM; 0.35% of 200,000 active;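 active = inhibition above a set limit, the mean inhibition across all tested compounds plus 3 SD, cut at about 34% in these data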;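 note: 0% = IFN-gamma with DMSO and 100% = IFN-gamma with 300 µM nifuroxazide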
HSP90 refold inh: HSP90 refolding inhibition in rabbit reticulocyte lysate. luciferase refolding luminescence, 3 h. inhibition, % at 5.6 µM. 0.91% of 290,000 active;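 active = inhibition above the screen-wide mean plus 3 SD, computed separately per campaign, cut at about 16% in these data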;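 note: 0% = DMSO wells and 100% = 60 µM geldanamycin wells; inhibitors lower the luminescence because luciferase stays unfolded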
HSP90 confirm: confirmation of HSP90 inhibitors. shares compounds with HSP90 refold inh. rabbit reticulocyte lysate, luciferase refolding luminescence, 3 h. inhibition, % at 5.9 µM. 64% of 2,300 active; in the data active = inhibition above about 18%;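 note: 0% = vehicle wells and 100% = reference inhibitor wells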
luciferase ctr: firefly luciferase inhibition, HSP90 counter-screen | shares compounds with HSP90 refold inh | purified native firefly luciferase, luminescence | inhibition, % at 5.9 µM | 48% of 2,300 active;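 active = inhibition above the mean inhibition of all tested sample wells plus 3 SD, cut at about 10% in these data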;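 note: 0% = DMSO with luciferase and 100% = wells lacking luciferase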
Target sequence (P08659 whole entry, looked up): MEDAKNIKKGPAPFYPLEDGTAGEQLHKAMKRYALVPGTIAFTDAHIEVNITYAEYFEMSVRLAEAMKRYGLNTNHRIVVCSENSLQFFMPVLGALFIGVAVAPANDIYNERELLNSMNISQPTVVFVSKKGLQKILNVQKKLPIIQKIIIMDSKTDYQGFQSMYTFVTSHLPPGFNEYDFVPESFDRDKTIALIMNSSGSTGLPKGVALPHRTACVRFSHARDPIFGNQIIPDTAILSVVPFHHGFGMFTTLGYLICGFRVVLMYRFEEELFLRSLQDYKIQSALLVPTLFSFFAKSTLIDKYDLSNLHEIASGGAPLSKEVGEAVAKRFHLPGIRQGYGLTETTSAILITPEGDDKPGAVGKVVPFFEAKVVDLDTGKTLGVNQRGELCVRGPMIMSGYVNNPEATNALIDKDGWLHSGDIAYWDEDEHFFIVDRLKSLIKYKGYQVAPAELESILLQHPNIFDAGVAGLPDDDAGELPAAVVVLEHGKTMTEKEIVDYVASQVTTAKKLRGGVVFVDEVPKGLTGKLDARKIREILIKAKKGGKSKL
* marks the source's active call; other numbers are inactive results. This is a sample that favours compounds with a hit; in the whole collection about 2.4% have one here.

Results for COc1ccc(C(=O)Nn2c(C)nc3ccccc3c2=O)cc1 ?
HSF1 inh: -1.7; TRAIL sens C8: -5.5; HSP90 refold inh: 6.5

What do the screens show for `COc1cccc(-c2nc(CCl)cs2)c1`?
HSF1 inh: 5.7; STAT3 blocker: 13.1; TRAIL sens C8: 8.0; PPC-1+TRAIL kill: -0.7; STAT1 inh: -14.7; HSP90 refold inh: -2.5

Results for O=c1[nH]c(=S)[nH]c2c1[C@H](CCc1cccc(Cl)c1)O[C@H](C1CCCC1)C2 ?
TRAIL sens C8: 18.1

What do the screens show for `CC(=O)NS(=O)(=O)c1ccc(NC(=O)c2ccccn2)cc1`?
HSF1 inh: -9.6; STAT3 blocker: 7.5; TRAIL sens C8: 14.8; PPC-1+TRAIL kill: 4.5; STAT1 inh: 1.7; HSP90 refold inh: -3.5

Results for COc1ccc2c(c1OC)C(=O)OC2Nc1nc(-c2cc3ccccc3oc2=O)cs1 (stereo not given) ?
HSF1 inh: -1.0; STAT3 blocker: 24.5; TRAIL sens C8: 43.6; PPC-1+TRAIL kill: 7.6; STAT1 inh: -92.0; HSP90 refold inh: 63.6*; HSP90 confirm: 13.6; luciferase ctr: 2.3

What do the screens show for `Cc1c(CC(=O)NCCCC(=O)O)c(=O)oc2cc3c(cc12)CCC(C)(C)O3`?
HSF1 inh: -15.0; TRAIL sens C8: -18.5; HSP90 refold inh: 23.8*; HSP90 confirm: 36.0*; luciferase ctr: -5.0

Results for CC(=O)CC(=O)Nc1nc(C)cc(C)n1 ?
HSF1 inh: 1.3; STAT3 blocker: 4.8; TRAIL sens C8: -6.6; PPC-1+TRAIL kill: 4.1; STAT1 inh: -2.1; HSP90 refold inh: 27.1*; HSP90 confirm: -1.1; luciferase ctr: -3.5

Results for Cc1ccc(Cn2ncc3c(N4CCN(CCc5ccccc5)CC4)ncnc32)cc1 ?
HSF1 inh: 1.3; TRAIL sens C8: 33.0; PPC-1+TRAIL kill: 14.5; HSP90 refold inh: 2.3

Results for CSc1ccc(NC(=O)Nc2cc(C)ccn2)cc1 ?
HSF1 inh: -6.1; TRAIL sens C8: 55.4*; PPC-1+TRAIL kill: 32.7; HSP90 refold inh: 14.1; HSP90 confirm: 54.9*; luciferase ctr: 48.7*

What do the screens show for `Cc1ccc(C(=O)NCc2ccc(N3CCN(C)CC3)cc2)cc1C`?
HSF1 inh: -69.3*; TRAIL sens C8: 0.1; HSP90 refold inh: 21.9*; HSP90 confirm: 0.5; luciferase ctr: -8.9

Results for COc1ccccc1C(=O)NC(=S)Nc1cccnc1Cl ?
HSF1 inh: -21.7; TRAIL sens C8: 35.2; HSP90 refold inh: 54.6*; HSP90 confirm: 22.8*; luciferase ctr: 11.5*

Results for N#Cc1c(C(F)(F)F)cc(-c2ccccc2Cl)[nH]c1=O ?
HSF1 inh: 2.1; STAT3 blocker: -4.0; TRAIL sens C8: -9.9; PPC-1+TRAIL kill: -2.9; STAT1 inh: 5.7; HSP90 refold inh: 1.7

What do the screens show for `Oc1cccc(C=Nc2cccc3ccccc23)c1O`?
HSF1 inh: 5.9; TRAIL sens C8: 28.9; HSP90 refold inh: 22.8*; HSP90 confirm: 3.4; luciferase ctr: -4.5

Results for CCc1nc2c(OCc3ccc(C(F)(F)F)cc3)cccn2c1N(C)C(=O)c1ccc(C)cc1 ?
TRAIL sens C8: 4.9

What do the screens show for `CC(=O)Nc1ccc(-c2csc(N/N=C\c3ccncc3)n2)cc1`?
HSF1 inh: -3.3; TRAIL sens C8: 6.7; PPC-1+TRAIL kill: 6.0; HSP90 refold inh: 5.7

How did C/C(=N\Nc1ccc(C(=O)O)cc1)c1ccc2c(c1)Nc1ccccc1S2 do in these assays?
HSF1 inh: -5.2; TRAIL sens C8: 14.0; PPC-1+TRAIL kill: 7.1; HSP90 refold inh: 24.2*; HSP90 confirm: 28.3*; luciferase ctr: -28.7

What do the screens show for `Cc1c(C(=O)Nc2ccc3c(c2)OCCO3)cnn1C`?
HSF1 inh: -60.8*; TRAIL sens C8: 9.6; HSP90 refold inh: 34.9*; HSP90 confirm: 56.8*; luciferase ctr: 60.3*

Screening data: PubChem BioAssay, several laboratories
